Assay in all cases: NCI-60 one-dose screen, 48 h (100 = growth as untreated, 0 = no growth, -100 = all killed)
Settings in all cases: 10 µM unless noted

The subject of assay [1] is NCI-H23 lung.
The subject of assay [2] is NCI-H226 lung.
For assay [3], the system named is NCI-H322M lung.
Assay [4] concerns HOP-62 NSCLC.
Assay [5] deals with NCI-H460 lung.
Assay [6] concerns NCI-H522 lung.
The subject of assay [7] is 786-0 renal.
Assay [8] deals with COLO 205 colon.
For assay [9], the system named is DU-145 prostate.
For assay [10], the system named is A549/ATCC NSCLC.

SMILES strings stand for the structures. Compounds without any hit were thinned out: in the full panel of roughly 83,000, 20% have a hit.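 Single-concentration screen, 48 h exposure, 96-well plates. Endpoint: percent growth. Below 10 = active.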 A number with no mark means an inactive call. Activity calls are given as the source filed them.

As for `CC[N+](CC)(CCOCCOCC[N+](CC)(CC)Cc1ccc([N+](=O)[O-])cc1)Cc1ccc([N+](=O)[O-])cc1`, the growth in assay [1] was 99.2%; in [2], 91.7%; in assay [3] it was 117%; in assay [4], 76.4%; in assay [5] it was 96.8%; in [6] it was 93.4%. Besides, the growth in [7] was 109%; in [8] it was 106%; in assay [9] it was 119%.

As to `CCN1C(=O)c2ccc3c4c(ccc(c24)C1=O)C(=O)N(CCCNCc1ccccc1OC)C3=O`, the growth in assay [1] is -42.7% (active); in assay [2] it was -36.6% (active); in assay [3], -31.6% (active); in assay [4], -36.8% (active); in assay [5] it was -57.8% (active); in assay [10] it was -58.1% (active). The growth in assay [7] is -51.5% (active); in assay [8] it was -81.5% (active); in assay [9], -87.4% (active).

On to `Cc1cccc(Cl)c1NC(=O)c1ccc2nc(NC(=O)NC3CC(C)(C)NC(C)(C)C3)sc2c1`, for which the growth in [1] is 91%; in assay [2], 103%; in assay [3], 81.8%; in assay [4], 68.3%; in [5], 101%; in [6] it was 88.6%. In addition, the growth is 84.6% in assay [7], 15.3% in assay [8] and 103% in assay [9].

Regarding `Nc1cc(Cl)c(S(N)(=O)=O)cc1S(N)(=O)=O`, the growth was 87.1% in assay [1]; 92.8% in assay [2]; 87.9% in assay [3]; 111% in assay [4]; 106% in [5]; 68.8% in assay [6]. Further, the figures for the growth in assay [7], in [8] and in assay [9] were 100%, 109% and 121%, respectively.

As to `c1ccc2c(c1)[nH]c1c2cc[n+]2cc3c(cc12)CCCC3`, the growth was 40.6% in assay [1]; 35.5% in assay [2]; 29.8% in [3]; 18.8% in assay [4]; 15.2% in assay [5]; 64% in assay [10]. In addition, the growth in assay [7] was 48.7%; in assay [8] it was 36.3%; in [9], 40.9%.

As to `O=C(/C=C/c1cc2ccccc2[nH]c1=O)c1ccc(O)cc1`, the growth in assay [1] is 56.9%; in assay [2], 98.7%; in assay [3] it was 51.8%; in assay [4] it was 42.5%; in assay [5] it was 1.97% (active); in [6] it was -44.1% (active). In addition, the growth in assay [7] was 62.6%; in assay [8], 105%; in assay [9], -44.1% (active).

Consider `C/C(=N\N1CC(=O)NC1=O)c1ccc([N+](=O)[O-])o1`, for which the growth in assay [1] is 101%; in assay [2], 106%; in assay [3], 121%; in [4], 120%; in assay [5], 94.6%; in assay [10], 97.3%. The growth in assay [7] was 103%; in assay [8] it was 108%; in assay [9], 98.8%.

With `COc1cccc(CCC2C(=O)CCCC2=O)c1`, the growth in assay [1] was 103%; in assay [2] it was 111%; in assay [3], 102%; in assay [4] it was 106%; in assay [5] it was 117%; in assay [10], 108%. Besides, the growth was 108% in [7], 99.5% in [8] and 105% in [9].

As for `CC(C)(C)c1cc(O)c(O)c(C(C)(C)C)c1`, the growth in assay [1] is 48.4%; in [2] it was 75.6%; in [3] it was 63.5%; in assay [4], 64.7%; in assay [5], 14.7%; in assay [10], 20.9%. The growth was 52.2% in assay [7], 64.9% in [8] and 68.7% in assay [9].

Regarding `CN1CCCC1c1cccnc1` (stereo not drawn), the growth is 2.54% (active) in [1]; 96.4% in assay [2]; 105% in assay [3]; 113% in [4]; 98.6% in [5]; 17.3% in [6]. The growth in [7] was 108%; in [8], 105%; in assay [9], 110%.

On to `COc1ccc(C(=O)C(C)Br)cc1OC` (stereo not drawn), for which the growth in assay [1] was 90.7%; in assay [2] it was 96.1%; in assay [3] it was 99%; in assay [4], 106%; in [5], 103%; in assay [6], -10.4% (active). Further, the growth in assay [7] was 95.5%; in [8] it was 23.3%; in assay [9], 107%.

With `CCCCC(C#N)C(N)=O` (stereo not drawn), the growth was 105% in assay [1]; 102% in assay [2]; 110% in assay [3]; 99% in assay [4]; 111% in assay [5]; 96.7% in [6]. Also, the growth in [7] was 96.4%; in [9] it was 104%.

Consider `C[C@]12CC[C@@H]3c4ccc(O)c([N+](=O)[O-])c4CC[C@H]3[C@@H]1CC[C@@H]2NS(=O)(=O)c1cccc(Br)c1`, for which the growth in [1] was 28%; in assay [2], 62.4%; in assay [3], 53.8%; in assay [4] it was 78.3%; in [5], 20%; in [10], 19%. The growth is 42.8% in [7], 101% in [8] and 52.7% in assay [9].

In the case of `CC(=O)Nc1ccc2c(c1)Cc1c(F)c(F)c(F)c(F)c1-2`, the growth in assay [1] is 25.2%; in assay [2], 76.5%; in assay [3] it was 81.9%; in assay [4], 107%; in assay [5], 65.8%; in assay [6], 23.2%. For the same molecule, the growth in assay [7] was 75.3%; in [8], 105%; in assay [9], 96.4%.

Consider `Oc1ccccc1C=Nc1ccccc1N=Cc1ccccc1O.[Cu+2]`, for which the growth in [1] is 33.1%; in assay [2], 71.1%; in assay [3] it was 51.1%; in [4], 66%; in assay [5], 84.1%; in [10], 66%. The growth in assay [7] is 90.9%; in [9], 68.5%.

`COc1ccc(-c2nn(-c3cccc(Cl)c3)cc2C2CC(c3ccccc3)=NN2C(C)=O)cc1` (stereo not drawn): the growth was 84.2% in assay [1]; 37.9% in [2]; 76.8% in assay [3]; -18.1% (active) in [4]; 39.6% in assay [5]; 67.6% in assay [10]. In addition, the growth in [7] is 72.2%; in [8], 81.6%; in assay [9], 72.2%.

Consider `CC(=O)Oc1ccc(C23c4ccccc4C2(OC(C)=O)c2cc(OC(C)=O)ccc23)cc1` (stereo not drawn), for which the growth was 96.2% in assay [1]; 140% in assay [2]; 107% in [3]; 53.1% in [4]; 88.7% in [5]; 97% in assay [10]. Besides, the figures for the growth in assay [7], in assay [8] and in assay [9] were 69.3%, 95.5% and 103%, respectively.

Consider `COc1c(O)cc2oc3cc(O)c(CC=C(C)C)c(O)c3c(=O)c2c1C/C=C(\C)CCC=C(C)C`, for which the growth in assay [1] was 33.5%; in assay [2], 105%; in assay [3] it was 90.1%; in assay [4], 41.2%; in assay [5] it was 33.6%; in [10], 45.1%. Further, the growth is 30.2% in assay [7], 81.7% in assay [8] and 81.1% in assay [9].

Take `CC[N+](C)(CC)CCCC(C)Nc1ccnc2cc(Cl)ccc12` (stereo not drawn): the growth is 102% in [1]; 96.3% in assay [2]; 96.5% in assay [3]; 113% in assay [4]; 102% in [5]; 107% in [10]. For the same molecule, the growth in [8] was 107%; in [9] it was 97.7%.

As for `CSc1ccc2c(c1)N(CCC1CCCCN1C)c1ccccc1S2` (stereo not drawn), the growth was 83.9% in assay [1]; 107% in [2]; 64% in [3]; 68.8% in [4]; 46.8% in assay [5]; 63.9% in [10]. Also, the growth in assay [7] is 43.9%; in assay [8] it was 18.9%; in [9] it was 68.7%.

Consider `NC(=O)NN=C(C1CC1)C1CC1`, for which the growth in assay [1] was 93.8%; in assay [2], 109%; in [3] it was 110%; in assay [4], 104%; in assay [5] it was 106%; in [10] it was 103%. Besides, the figures for the growth in assay [7], in assay [8] and in assay [9] were 107%, 105% and 116%, respectively.

Turning to `COc1ccc(/C=C(\C#N)c2ccccc2)cc1`, the growth in assay [1] was 95.7%; in assay [2], 89.6%; in assay [3], 97.5%; in assay [4], 99.6%; in [5] it was 98.9%; in assay [10], 81.8%. For the same molecule, the figures for the growth in assay [7], in [8] and in assay [9] were 102%, 103% and 103%, respectively.

For the molecule `O=c1ccn(C2CCCO2)c(=O)[nH]1` (stereo not drawn), the growth is 119% in [1]; 114% in assay [2]; 117% in assay [3]; 107% in assay [4]; 106% in assay [5]; 95.3% in assay [10]. Further, the growth in assay [7] was 109%; in [8], 118%; in assay [9], 109%.

For `C=CCCCCCCCCC(=O)[O][Sn]([CH2]CCC)([CH2]CCC)[CH2]CCC`, the growth in [1] was -86.2% (active); in assay [2], -52.7% (active); in [3] it was -88.7% (active); in assay [4], -94.7% (active); in [5], -83.3% (active); in assay [7], -96% (active). In addition, the growth in [8] is -86% (active); in [9] it was -95.2% (active).

`CCCCCCC/C(=N\N=C(N)N)c1ccc(O)cc1`: the growth in assay [1] was 57.5%; in assay [2], -8.37% (active); in [3] it was 56.9%; in [4] it was 43.9%; in [5], 26.7%; in assay [10], 51.9%. The figures for the growth in assay [7], in [8] and in [9] were 63.1%, -88.8% (active) and 53.4%, respectively.

With `COc1ccc2c(c1)C(=O)/C(=C/c1cccc(OCC(=O)c3ccccc3)c1)CC2`, the growth in assay [1] was 87.4%; in assay [2], 75.9%; in assay [3], 108%; in assay [4] it was 101%; in assay [5] it was 113%; in assay [7] it was 87.6%. In [8], the growth was 136%.

Regarding `O=C(/C=C/c1ccccc1)CC(c1ccccc1)N1CCOCC1` (stereo not drawn), the growth is 96.6% in assay [1]; 99.5% in assay [2]; 121% in assay [3]; 102% in [4]; 106% in assay [5]; 63% in assay [10]. Further, the growth in assay [7] is 4.06% (active); in [8], 76.3%; in assay [9], 91.3%.

With `Cc1c(C(N)=O)sc2c1C(=O)N(Cc1ccccc1)C1=NN=C(c3ccc(Cl)cc3)CN12`, the growth in [1] was 58.9%; in assay [2] it was 73.9%; in [3], 38.1%; in assay [4], 66.3%; in [5] it was 28%; in [10] it was 46%. Further, the growth in [7] is 43%; in assay [9], 46.1%.

Take `Clc1ccc(-n2cnc3c(Cl)ncnc32)cc1Cl`: the growth was 87% in assay [1]; 102% in assay [2]; 64.8% in [3]; 83.6% in assay [4]; 101% in assay [5]; 95.5% in assay [10]. Besides, the figures for the growth in assay [7] and in assay [9] were 98.7% and 76.6%, respectively.

For the origin of these results see PubChem BioAssay (NCI).
